FXN GAA850 act = increases GAA850 frataxin promoter reporter activity; HEK293 lucGAA850 FXN promoter luciferase reporter, 24 h; percent of 10 µM SAHA response; activation, % at 6 µM; 0.56% of 360,000 active; AID 540364;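 active = activation above the average of all compounds screened plus 3 SD, cutoff fixed separately per campaign, cut at about 7.5% in these data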;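 also: 0% = DMSO wells and 100% = 10 µM SAHA wells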
MITF act = activators of MITF-driven TRPM1 promoter activity in SK-MEL-5 cells; AID 588334; 0.75% of 300,000 active; activation, % at 12.5 µM; SK-MEL-5 TRPM1-promoter luciferase, 24 h; % of positive control, neutral wells = 0;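 active = mean activation of at least 80% with every replicate also reaching 80%; inconclusive = mean reaches 80% but some replicate falls short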;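 also: 0% = neutral control wells and 100% = parthenolide positive control wells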
Wnt act = activators of Wnt/beta-catenin signaling; Wnt/beta-catenin reporter cell assay, activator, plate reader; activation, % at 9.35 µM; 1.2% of 300,000 active; in the data active = activation above about 30%, passing the limit was not always enough; inconclusive = no clear call, values can overlap the other calls;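 also: 0% = neutral control wells and 100% = positive control wells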
esBAF inh = inhibitors of esBAF chromatin remodeling in mouse ES cells. AID 602393. 2% of 350,000 active. reporter increase, % at 12.5 µM. Bmi1-luciferase knock-in reporter, 24 h; 100% = twice the neutral-well signal; in the data active = activation above about 40%; inconclusive = no clear call, values can overlap the other calls;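 also: 0% = median of the plate's neutral control wells and 100% = double that signal; a rise in the Bmi1 reporter signal indicates esBAF inhibition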
An asterisk follows results filed as active; u = inconclusive; x = not tested or not shown. A selection: hits, their analogues and other compounds. The true share with any hit is near 2.8%.

SMILES	FXN GAA850 act	MITF act	Wnt act	esBAF inh
C[C@@H]1CN([C@H](C)CO)C(=O)c2cccc(NS(=O)(=O)c3cn(C)cn3)c2O[C@@H]1CN(C)S(=O)(=O)c1cccs1	x	x	x	2.4
COc1cccc(/C=C2/NC(=O)N(CC(=O)Nc3ccc(C)cc3)C2=O)c1OCc1cccc(C(=O)O)c1	-1.4	8.2	0.0	2.0
COC(=O)c1sc2nc3c(cc2c1N)CCCC3	2.1	-6.6	57.7*	x
Cc1noc(C)c1NC(=O)Nc1cccc2c1O[C@@H](CN(C)C(=O)Nc1ccc3c(c1)OCO3)[C@@H](C)CN([C@@H](C)CO)C2=O	x	x	x	2.4
O=C(NCC[C@H]1CC[C@@H](NC(=O)C2CCC2)[C@@H](CO)O1)c1ccc(F)cc1	x	x	x	-3.9
C[C@@H]1CN([C@H](C)CO)C(=O)c2cc(/C=C/c3ccccc3)cnc2O[C@H]1CN(C)Cc1ccncc1	x	x	x	0.6
CC(=O)C(C)Oc1ccc2c3c(c(=O)oc2c1C)CCCC3 (configuration not stated)	6.9	-10.2	-9.1	57.9*
C[C@@H]1CN([C@@H](C)CO)C(=O)c2cc(C#CC3CCCC3)cnc2O[C@H]1CN(C)Cc1ccncc1	x	x	x	2.4
COc1ccccc1-c1nc(-c2ccncc2)no1	3.4	x	61.1*	4.9
C=CCN(CC=C)CCOc1ccc(C)cc1[N+](=O)[O-]	5.7	10.1	25.8	53.4*
COc1cccc(CNC(=O)Cn2cccc2C(=O)c2ccccc2C)c1	-0.5	6.0	2.2	u
COc1ccc(S(=O)(=O)N(C)C[C@@H]2Oc3c(NC(=O)NC(C)C)cccc3C(=O)N([C@@H](C)CO)C[C@H]2C)cc1	x	x	x	-1.8
O=C(/C=C/c1ccccc1Cl)Nc1ccccc1	2.2	x	44.7*	x
COC(=O)c1cn[nH]c1NC(=S)Nc1ccccc1C	3.5	u	9.9	67.1*
CC(C)=CC(=O)Nc1nnc(-c2ccccc2)s1	6.2	53.2	20.8	13.0
COc1cccc(NC(=O)c2nnn(CCc3ccccc3)c2N)c1	5.2	40.6	17.5	77.7*
CN(C)c1ccc(/C=C(\C#N)c2ccccn2)cc1	-6.1	-69.3	x	x
Cc1csc(NC(=O)c2oc3ccccc3c2C)n1	2.5	39.5	24.6	u
Cc1ccc(NC(=O)Nc2cnc3ccccc3c2)cc1	3.6	u	38.7*	4.5
c1ccc2c(c1)ncn2CCCCOc1ccc2c(c1)CCC2	-0.3	x	x	-27.9
CCCCNC(=O)CCC(=O)Nc1ccc2nc(N3CCCCC3)cc(C)c2c1	6.6	61.8	-0.6	x
COc1ccc(NC(=O)N[C@@H]2CC[C@@H](CCn3cc(-c4ccccn4)nn3)O[C@H]2CO)cc1	x	x	x	0.1
COCCn1c(COc2ccc(C)cc2)nc2ccccc21	4.2	33.8	-0.2	64.1*
O=C(CSCc1ccccc1Cl)Nc1ccc2c(c1)OCCO2	0.8	134.5*	-4.5	-23.9
CN(C)Cc1cn(CC[C@@H]2CC[C@@H](NC(=O)Nc3ccc4c(c3)OCO4)[C@@H](CO)O2)nn1	x	x	x	5.0
SMILES	FXN GAA850 act	MITF act	Wnt act	esBAF inh
Cc1cc(Nc2ccc(Br)cc2)nc(-c2ccccc2O)n1	-0.6	x	3.5	8.9
COc1cc(NC(=O)CC(C)C)ccc1NC(=O)c1ccco1	3.0	70.1	-1.5	22.8
C[C@@H]1CN([C@@H](C)CO)C(=O)Cc2cc(NC(=O)Nc3cccc4ccccc34)ccc2O[C@H]1CN(C)C(=O)Nc1ccccc1	x	x	x	-2.1
Cn1ccnc1SCC(=O)N1CCc2ccccc21	5.0	38.7	12.6	15.2
COc1ccc(C(=O)/C=C/Nc2ccc(C)cn2)cc1OC	6.0	18.1	x	60.5*
CC1Oc2ccccc2C(=O)N(CC(=O)c2ccc3c(c2)OCCO3)C1=O (configuration not stated)	1.8	19.0	5.2	15.9
Cc1ccc(O)c(CNc2ccccn2)c1	3.4	x	x	64.1*
C[C@H](CO)N1C[C@H](C)[C@H](CN(C)CC2CCCCC2)OCCCC[C@H](C)Oc2ccc(NC(=O)Nc3ccccc3)cc2C1=O	x	x	x	6.9
CC(=O)c1ccc(-c2ccc(C(=O)NCC(c3ccco3)N(C)C)o2)cc1 (configuration not stated)	2.8	23.9	0.8	80.4*
Cc1ccc(SCCC(=O)N2CCC(C(N)=O)CC2)cc1	0.9	8.9	5.4	11.1
N/C(=N\OC(=O)/C=C/c1ccccc1)c1ccncc1	4.1	50.0	11.5	45.2*
O=c1[nH]c2ccc(Br)cc2o1	0.7	-8.7	1.3	4.5
COc1ccc(NC(=S)NCCSc2ccc(C)cc2)c(OC)c1	-0.7	7.2	61.0*	x
C[C@@H]1CN([C@@H](C)CO)S(=O)(=O)c2ccc(C#CCC3CCCC3)cc2O[C@H]1CN(C)Cc1cccc(C(=O)O)c1	x	x	x	2.8
CCCOc1ccc(N/C=C/C(=O)c2ccc(OC)c(OC)c2)cc1	3.0	14.4	1.3	2.9
c1ccc(Sc2cnc3ccccc3n2)cc1	4.6	70.4	x	x
Cc1ccc2c(CN(C)Cc3ccc(OC(F)F)cc3)cc(=O)oc2c1C	1.1	-1.0	-1.1	-1.5
Cc1cc(C(=O)CN2C(=O)C3CC=CCC3C2=O)c(C)n1-c1ccccc1 (configuration not stated)	-0.4	x	48.1*	-10.7
Cn1cc(C(=O)N2CCN(c3ccccc3)CC2)c(=O)c2cc(S(=O)(=O)N3CCOCC3)ccc21	-1.8	-1.2	0.2	-4.2
CCOc1ccc(/C=N/NC(=O)Cn2ccnc2C)cc1	-1.0	x	51.3*	-7.2
CCn1nnnc1SCC(=O)c1ccc2c(c1)OCCO2	-2.4	15.9	12.4	u
Cc1cccc(NC(=O)Nc2ccc3c(c2)N(C)C(=O)CS3)n1	3.4	90.6*	7.4	48.6*
CCn1nnnc1SCC(=O)Nc1ccc2c(c1)OCCO2	1.4	36.6	42.6*	x
O=C(C[C@H]1CC[C@@H]2[C@H](COC[C@H](O)CN2Cc2cc(F)ccc2F)O1)N[C@H]1CCN(Cc2ccccc2)C1	x	x	x	-2.5
CC(C)CC#Cc1ccc2c(c1)O[C@@H](CN(C)S(=O)(=O)c1ccc(F)cc1)[C@H](C)CN([C@@H](C)CO)S2(=O)=O	x	x	x	8.4
SMILES	FXN GAA850 act	MITF act	Wnt act	esBAF inh
C[C@@H]1CN([C@@H](C)CO)S(=O)(=O)c2ccc(C#CC3CC3)cc2O[C@H]1CN(C)CC1CCOCC1	x	x	x	4.9
O=C(NCC1CCCN1S(=O)(=O)c1cccs1)C(=O)Nc1ccccc1Cl (configuration not stated)	0.3	29.0	3.9	50.7*
CC(C)(C)c1ccc(OCCCC(=O)N2CCOCC2)cc1	7.2	44.2	14.4	66.4*
O=C(Nc1nccs1)c1ccc2c(=O)n3c(nc2c1)CCCCC3	3.0	35.6	15.1	52.8*
CNC(=O)Nc1ccc(C2SCCS2)cc1	2.2	x	7.2	x
O=C(Nc1ccc(F)cc1F)c1ccc2c(=O)n3c(nc2c1)CCC3	3.3	46.0	24.1	-8.1
COc1ccc2cc(CCC(C)=O)ccc2c1	2.8	108.1*	2.2	57.6*
O=C(Nc1ccc2c(c1)OCO2)C1CC(c2ccccc2Cl)=NO1 (configuration not stated)	3.6	43.8	x	64.0*
Cc1ccc(NC(=O)O/N=C/c2ccc(F)cc2)cc1	3.0	x	7.4	55.5*
O=C1C(c2c(O)[nH]c3ccccc23)=Nc2ccccc21	-1.3	-6.1	0.3	9.7

Screens (PubChem)
